High-throughput results deposited in PubChem by National Center for Advancing Translational Sciences (NCATS).
Shown are actives, neighbours in structure and some others; about 7.3% of the full set was active somewhere.
HCMV inh = blocks human cytomegalovirus replication. HFF cells, HCMV-luciferase reporter, 72 h; hits give low values. AID 1259415. actives 4.5% (n = 410,000). activity change, negative = inhibition, % at 57.5 µM; in the data active means activity change below about -60%; inconclusive means no clear call, values can overlap the other calls; inactive means above about -39%
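HFF cells seeded 16 h at 37C, treated with compounds, infected with luciferase-reporter HCMV at MOI 1 PFU/cell; luciferase read at 72 h post infection, normalized to buffer-only and Salinomycin controls.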
Vaccinia Venus = vaccinia inhibition (Venus reporter) | Vaccinia virus Venus reporter expression, fluorescence | Potency, µM (top dose mostly 36.5 µM), actives largely listed as inhibitors | actives 0.46% (n = 330,000) | AID 720580; calls by dose curve; tested in A549 cells; further: nearly all actives have a fitted effect of over 30% in size
FMDV antiviral = blocks foot and mouth disease virus; FMDV antiviral cell-based qHTS; Potency, µM (top dose mostly 57.9 µM), hits mostly inhibitors; actives 1.2% (n = 410,000); calls by dose curve; tested in HEK293T cells; further: read-out not given here; nearly all actives have a fitted effect of over 45% in size
HCV inh = HCV inhibition; Huh7.5.1 HCVcc-Cre infection, luciferase reporter, 44 h; Potency, µM (top dose mostly 41.8 µM), actives largely listed as inhibitors; actives 3.4% (n = 340,000); active means well fitted inhibition curve with a large enough effect; inconclusive means small, poorly fitted or top-dose-only effect, or another doubt; inactive means no such curve, though single readings can be large or run the other way
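Compounds are dispensed onto cells plated 4 h earlier at 1,000 per well, with HCVcc-Cre virus (about 0.5 moi) added next. Following 44 h of culture, luminescent signal is measured for 15 sec after 15 min with substrate at room temperature.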
VACV mCherry inh = inhibitors of vaccinia virus infection (mCherry reporter signal). actives 0.63% (n = 310,000). Potency, µM (series often up to 36.5 µM), usual class: inhibitors. Vaccinia virus mCherry reporter infection, fluorescence; calls by dose curve; tested in A549 cells; further: nearly all actives have a fitted effect of over 35% in size
A number is an active result; - = inactive; ? = inconclusive; . = no result shown; + = active, no number; [ ] = remark or other dose.

SMILES	HCMV inh	Vaccinia Venus	FMDV antiviral	HCV inh	VACV mCherry inh
CC(C)CNC(=O)c1ccc(COc2ccc(Cl)cc2Cl)o1	-	?	-	13µM	-[1.46 µM]
O=C(/C=C/c1ccccc1Cl)c1ccccc(=O)c1O	?	?	?	?	10µM
CCN(CC)CCCNC(=O)C(C)n1nc(C)c2sc3ccccc3c2c1=O (centres undefined)	-	-	-	-	-
CCOC(=O)N1CCN(S(=O)(=O)c2cc(OCC(=O)NC3CCCCC3)c(C)cc2Cl)CC1	-70	.	-	-	.
Cc1ccccc1OCc1nnc(SCC(=O)Nc2ccc3c(c2)OCO3)n1C	-	.	-	-	.
Cn1c(=O)c2cc(NC(=S)NC3CCCCC3)ccc2n1Cc1cccc(C(F)(F)F)c1	-71	-	-	.	-
CSc1ccccc1C(=O)NCCc1ccc(S(=O)(=O)N2CCCCC2)cc1	-102.2	.	-	-	.
COc1ccc(C=CC(=O)c2ccc(OCc3ccccc3)c(OC)c2)cc1OC	-87	11µM	?	.	28µM
COc1ccc(N2C(=O)C3CC(C)=C(C)CC3C2=O)c(OC)c1 (centres undefined)	-	.	-	-	.
Cc1ccc(NC(=O)Cn2c(=O)n(-c3ccc(C)cc3)c(=O)c3ccc(C(=O)NCc4ccccc4Cl)cc32)cc1	-60.2	?	-	.	?
COc1cc(OC)c2c(=O)cc(-c3ccccc3)oc2c1	-	-	-	?	-
COCCNCCCCOc1ccc(Br)cc1C	-	-	-	10µM	-
CCOc1ccccc1C(=O)Nc1cccc2cccnc12	?	-	-	11µM	-
Cc1ccc(S(=O)(=O)Nc2ccc3c(c2)C(=O)N([C@@H](C)CO)C[C@@H](C)[C@@H](CN(C)CC2CC2)OCCCC[C@@H](C)O3)cc1	-	-	?	.	-
O=C(Nc1nc(-c2cc3ccccc3oc2=O)cs1)c1ccco1	-62.7	-	-	-	-
O=C(COC(=O)/C=C/c1ccc(OC(F)F)cc1)NCc1cccs1	-64	-	-	-	-
Cc1ccccc1NC(=O)c1cccc(N2C(=O)C3C4CC(C(Br)C4Br)C3C2=O)c1 (centres undefined)	-	.	-	-	.
COc1ccc(C(=O)Nn2c(SCc3cccc([N+](=O)[O-])c3)nc3ccccc3c2=O)cc1	-70	-	?	?	-
COc1cc(NC(=O)c2ccc(-c3nc(COc4ccccc4)c(C)o3)cc2)cc(OC)c1	-78	-[7.34 µM]	-	.	-[7.34 µM]
COc1cc(OC)cc(C(=O)NCCc2csc(-c3cccc(C)c3)n2)c1	?	-[7.34 µM]	-	.	-[7.34 µM]
Cc1ccc(-n2ncc(C(=O)NCCN3CCCC3)c2C2CCN(C(=O)OC(C)(C)C)CC2)cc1	-	-	-	.	-
COc1ccc(NC(=O)Nc2nc(C(N)Cc3ccc(C(F)(F)F)cc3)cs2)cc1 (centres undefined)	-103	-	?	.	-
CC(C)C[C@H]1CNC(=S)N1C[C@H]1CCCN1C[C@H](Cc1ccccc1)N1C[C@H](Cc2ccc(O)cc2)N(CC2CCCCCC2)C1=S	-84	?	-	.	-
CN1C(=O)C(C)(C)c2cc(S(=O)(=O)N3CCC(C(=O)NCc4ccccc4Cl)CC3)ccc21	-	-	-	-	-
COc1ccc(S(=O)(=O)NCc2ccco2)c2ccccc12	-66	-	.	-	-
SMILES	HCMV inh	Vaccinia Venus	FMDV antiviral	HCV inh	VACV mCherry inh
C=C[C@@H]1c2cccc(C)c2N(S(=O)(=O)c2ccc(C)cc2)[C@H](c2ccccc2)C1(C#N)S(=O)(=O)c1ccccc1 (some centres undefined)	-	-	-	-	-
Cc1ccc(S(=O)(=O)N2c3ccccc3CC2C)cc1 (centres undefined)	?	?	-	-	-
COc1ccc(-c2nc3ccccc3o2)cc1NC(=O)c1cccc2c(Cl)cccc12	-	-	-	.	-
COc1ccccc1Nc1nc(NCCO)nc(N)c1[N+](=O)[O-]	-	-	-	-	-
O=c1c2ccccc2cnn1CCOc1ccccc1	-87	-	10µM	-	-
CCN(Cc1ccccc1)C(c1ccc(C)cc1)c1nnnn1C(C)(C)CC (centres undefined)	-	-	?	10µM	-
O=S(Cc1cc(Sc2ccccc2)nc(-c2ccccc2)n1)c1ccccc1 (centres undefined)	?	-	-	-	.
Cc1ccc(NC(=O)c2ccc(S(=O)(=O)N3CC(C)CC(C)C3)cc2)cc1S(=O)(=O)N1CCOCC1 (centres undefined)	?	.	?	7.9µM	.
N#CCc1ccc(NS(=O)(=O)c2ccc(C3CCCCC3)cc2)cc1	-64	-	-	?	-
COc1ccc(C(=O)N/C(=C\c2ccc(-c3cccc([N+](=O)[O-])c3)o2)C(=O)NCCCN2CCOCC2)cc1	-	?	?	.	-
CCN1CCN(Cc2c(O)ccc3oc(C)c(C(=O)Nc4cccc(C(F)(F)F)c4)c23)CC1	-	-	-	.	-
C=C1C=C(C(F)F)n2ncc(C(=O)N3CCCCC3)c2N1	.	-	.	.	-
O=c1[nH]c(O)c(C=Nc2ccc(F)c(Cl)c2)c(=O)[nH]1	?	.	-	-	.
Cc1ccc(C(C)C)c(OCc2ccc(C(=O)N/N=C/c3ccc(O)cc3O)cc2)c1	-96.7	?	-	3.16µM	1.58µM
CCOc1ccc(-c2nc(CSCC(=O)NCc3ccc(Cl)cc3)c(C)o2)cc1	-66	?	?	.	?
CCN(CC)c1ccc(/C=C(\C#N)C(=O)NCc2ccco2)cc1	?	.	.	-	.
COc1ccccc1N1CCN(C(=O)c2oc3ccccc3c2C)CC1	-	-	-	?	-
COc1ccc(-c2noc([C@@H]3O[C@H](CO)[C@H](O)[C@H](O)[C@H]3O)n2)cc1OC	-	-	-	.	-
CCN(CC)c1ccc(/C=C(\C#N)C(=O)NCc2ccccc2)cc1	.	-	-	25µM	?
Cc1cc2nc(C3CCN(Cc4nnnn4Cc4ccccc4)CC3)[nH]c2cc1C	-	?	.	?	-
COc1ccc(CC(=O)N2CCc3cc(OC)c(OC)cc3C2COc2ccc(F)cc2)cc1 (centres undefined)	-	-	-	.	-
O=C(Nc1ccc(Cl)cc1)c1csc([C@@H]2O[C@H](CO)[C@@H](O)[C@H]2O)n1	-	-	-	.	-
COc1cc(C)c(CN2CCC(Cc3ccccc3)CC2)cc1C	?	.	?	12.6µM	.
CCN(CC)S(=O)(=O)c1ccc(/C=C/C(=O)OCC(=O)Nc2ccc(S(N)(=O)=O)cc2)cc1	-	-	?	-	-
